Bioassay records deposited in PubChem by National Center for Advancing Translational Sciences (NCATS).
Luc counter – counter-screen: inhibitors of Kinase-Glo firefly luciferase. Q27757. Kinase-Glo luciferase, ATP luminescence, 8 min. Potency, µM (titrated, usually from 38.3 µM), for the others: at the top dose activity change, negative = inhibition, usual class: inhibitors. 200,000 tested, 0.28% active. AID 1379; also: % is scaled to controls: 0 for no effect and ±100 for the full control effect; nearly all actives have a fitted effect of over 60% in size
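Inhibition of Kinase-Glo luciferase light generation was assessed at 10 uM ATP in pH 7.2 imidazole buffer, with luminescence measured after eight minutes at ambient temperature.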
ALDH1A1 block – inhibitors of human aldehyde dehydrogenase 1A1 | P00352 | Purified ALDH1A1, NADH fluorescence, propionaldehyde substrate | 220,000 tested, 7.3% active | Potency, µM (highest dose often 75.3 µM), without a hit: at the highest dose activity, negative = inhibition, usual class: inhibitors; active = well fitted inhibition curve with a large enough effect, not every such curve was filed as active; inconclusive = small, poorly fitted or top-dose-only effect, or another doubt; inactive = no such curve, though single readings can be large or run the other way;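 also: plate controls were no enzyme wells and a reference inhibitor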
Target sequence (P00352 whole entry, looked up): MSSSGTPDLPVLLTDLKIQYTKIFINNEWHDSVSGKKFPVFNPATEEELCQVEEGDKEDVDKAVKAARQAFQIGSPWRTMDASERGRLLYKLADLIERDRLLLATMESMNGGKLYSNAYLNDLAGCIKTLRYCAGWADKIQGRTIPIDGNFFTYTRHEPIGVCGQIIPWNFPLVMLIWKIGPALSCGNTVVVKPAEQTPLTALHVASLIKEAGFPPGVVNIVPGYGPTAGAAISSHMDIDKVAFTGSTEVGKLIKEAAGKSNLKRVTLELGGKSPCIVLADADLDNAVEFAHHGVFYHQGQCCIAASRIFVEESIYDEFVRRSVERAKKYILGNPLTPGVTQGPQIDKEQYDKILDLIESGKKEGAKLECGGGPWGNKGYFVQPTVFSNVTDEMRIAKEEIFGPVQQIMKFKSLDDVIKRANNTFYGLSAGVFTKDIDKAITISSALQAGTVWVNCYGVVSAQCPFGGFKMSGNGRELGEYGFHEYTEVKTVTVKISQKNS
HTT cytoprotect – Huntington cell model cytoprotection by ATP luminescence; Potency, µM (doses to about 56.4 µM), inactives show cytoprotection (ATP increase), most hits filed as activators; PC12 HTT-Q103 induced, cytoprotection, ATP luminescence, 40 h; AID 1471; 230,000 tested, 0.14% active; also: % of control where 0% means no effect; nearly all actives have a fitted effect of over 45% in size
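PC12 cells with ecdysone-inducible HTT exon 1 Q103-GFP, induced with 100 nM tebufenozide and co-treated with library compounds in a dose series (1536-well, 1500 cells/well). Cytoprotection read as ATP content by ATPlite luminescence.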
HPGD block – blocks human HPGD enzyme activity; P15428; purified HPGD, NADH fluorescence kinetic, PGE2 substrate; Potency, µM, inactives show top-dose activity change, negative = inhibition, most hits filed as inhibitors; 150,000 tested, 4.3% active; active = well fitted inhibition curve with a large enough effect, not every such curve was filed as active; inconclusive = small, poorly fitted or top-dose-only effect, or another doubt; inactive = no such curve, though single readings can be large or run the other way; also: % is scaled to controls: 0 for no effect and ±100 for the full control effect
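NADH formation kinetics: reaction with 30 uM PGE2 and 1 mM NAD+ (final), 20 nM enzyme, Tris-HCl pH 8 with Tween 20, after 15 min compound preincubation at room temperature. Fluorescence change, last versus first of five reads.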
Lamin A splicing – modulators of lamin A splicing; HeLa LMNA splicing GFP/RFP minigene ratio, 48 h; Potency, µM (top dose mostly 46.1 µM), inactives show top-dose ratio change, negative = inhibition, usual class: inhibitors; 200,000 tested, 0.01% active; active = well fitted inhibition curve with a large enough effect in the signal ratio, with a control signal flat, not every such curve was filed as active; inconclusive = small, poorly fitted or top-dose-only effect, or effect the other way, or a change in a side signal; the % refers to the signal ratio; also: % is scaled to controls: 0 for no effect and ±100 for the full control effect
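Read-out is the ratio of GFP to DsRed2 object intensity, acquired by 488 nm laser-scanning cytometry on HeLa lamin A-EGFP minigene reporter cells. Compound incubation 48 hrs at 37 °C in Opti-MEM with 2% FBS; DMSO 0.5% final.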
HTT aggregate – mutant huntingtin aggregation inhibition | AID 1688 | PC12 HttQ103-GFP aggregates, Acumen cytometry, 40 h | Potency, µM (titrated, usually from 46.1 µM), without a hit: at the highest dose activity change, negative = inhibition, usual class: inhibitors | 220,000 tested, 1.1% active; also: % is scaled to controls: 0 for no effect and ±100 for the full control effect; nearly all actives have a fitted effect of over 60% in size
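Huntingtin Q103 exon 1–GFP aggregates in induced PC12 cells (100 nM tebufenozide) were quantified by cytometry from lysates, with compounds dosed in titration.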
* hit, by the source's call; ? = inconclusive; / = no result shown; ! = not active in a repeat; [ ] = dose if it differs, or a comment. The list is not random: actives were taken first. Their share in the collection is about 9%. Unless noted, calls follow the shape of the dose curve; as a rule, active = well fitted curve in the direction sought with a large enough effect; inconclusive = small, poorly fitted or top-dose-only effect, or another doubt; inactive = no such curve, though single readings can be large; an effect the other way counts as inactive or inconclusive. Potency is read from the fitted curve at half-maximal effect.

SMILES	Luc counter	ALDH1A1 block	HTT cytoprotect	HPGD block	Lamin A splicing	HTT aggregate
Cc1ccc(S(=O)(=O)/N=C2/NC(=O)/C(=C/c3ccccc3)S2)cc1	4%	?	-29%	/	/	?
O=[N+]([O-])c1cc(F)c(N2CCOCC2)cc1N1CCCCC1	-2%	14µM*	-10%	-4%	13%	-7%
CCOc1ccc(Cn2c(O)cc(=O)[nH]c2=O)cc1	-1%	18µM*	-4%[10 µM]	-12%	-7%	9%
CC(=O)N1CCCc2cc(S(=O)(=O)CCC(=O)N3CCN(c4cccc(C)c4)C(C)C3)ccc21 (configuration not stated)	18%	18µM*	6%	-10%	4%	-11%
COc1ccc(C(=O)Nc2cc(C(F)(F)F)ccc2-n2cnc3ccccc32)cc1	-1%	?	4%[10 µM]	-2%	-10%	-21%
CC1=C(C(=O)NC2CCC(C)CC2)C2(CCC(C)CC2)OC1=O (configuration not stated)	3%	-5%	1%[10 µM]	-6%	-1%	-12%
Nc1ncnc2c1ncn2[C@@H]1O[C@H](COP(=O)(O)OP(=O)(O)OP(=O)(O)OP(=O)(O)OC[C@@H]2O[C@H](n3cnc4c(N)ncnc43)[C@@H](O)[C@H]2O)[C@@H](O)[C@H]1O	/	?	29%	/	/	/
COc1ccc2cc3c(N)nn(C(=O)Cc4ccccc4OC)c3nc2c1	-2%	?	23%	-1%	13%	4.5µM*
COc1ccccc1NC(=S)NC(=O)CC(C)C	-1%	-11%	-26%	-28%	4%	5%
Cc1ccc(-c2nn(-c3ccccc3)cc2C2SCC(=O)N2Cc2ccccc2)o1 (configuration not stated)	0%	28µM*	16%[10 µM]	?	-4%	-21%
CCOC(=O)c1[nH]c(C)c(C(=O)NC(C)(C)C)c1C	3%	9%	1%	0%	1%	1%
Cc1cccc2cc(CN(CCCO)C(=O)Nc3ccc(Cl)cc3)c(=O)[nH]c12	2%	-16%	-1%[10 µM]	-9%	2%	11%
CCOC(=O)c1ccc(NC(=S)N2CCN(CCN=CC3=C(O)CC(C)(C)CC3=O)CC2)cc1	1%	0.5µM*	7%[10 µM]	/	?	?
Cc1ccc[n+](-c2nc([O-])sc2C=O)c1	-1%	-3%	-22%	/	-15%[46 µM]	7%
Cc1ccc(NCc2nnc(SCC(=O)Nc3ncc(C)s3)n2CC2CCCO2)c(C)c1 (configuration not stated)	-6%	4.5µM*	-20%[10 µM]	-12%	?	-9%
C=C(CC)C(=O)c1ccc(OCC(=O)O)c(Cl)c1Cl	-2%	14µM*!	?	-27%	?	?
COc1ccc(C(=O)NCCCCCC(=O)N/N=C/c2ccco2)cc1OC	2%	-14%	/	?	-6%	-9%
Cc1csc(Nc2cccc3ccccc23)n1	-1%	?	14%	/	-6%[9.22 µM]	10%
Clc1cccc(OCCN2CCOCC2)c1	9%	-11%	6%[10 µM]	6%	5%	-8%
CCOC(=O)c1c(NC(=O)c2ccccc2Br)sc2c1CCc1ccccc1-2	0%	?	3%	14µM*	-6%	-17%
CC(C)n1c(N2CCN(C(=O)c3cccs3)CC2)nc2ccccc21	-2%	?	-1%	1%	-17%	-13%
Cc1cccc2sc(NC(=O)CN(C)S(=O)(=O)c3cccs3)nc12	0%	-9%	-15%	-6%	?	16µM*
CCOC(=O)c1c(-c2ccc(OC)cc2)nc2nonc2c1N	1%	9%	0.71µM*	0%	-12%	?
COc1ccc(/C=N/OC(=O)Nc2ccc(Cl)cc2)c(OC)c1	/	/	-16%[10 µM]	/	/	-9%[9.22 µM]
COc1ccc(NC(=O)N2CCN(c3ccc([N+](=O)[O-])cc3)CC2)cc1	-1%	-8%	-4%[10 µM]	/	7%[46 µM]	7%[9.22 µM]
